# From PubChem BioAssay (EPA / NIEHS)
# Activity calls are given as the source filed them. The calls were made as follows: active = hit-call score of the fitted dose curve at least 0.9, where 1 is the maximum; inactive = score below 0.9.
# Key:
# Conditions in all cases: mRNA level, 48 h; actives raise or lower the signal
# [1] = read-out: Heat shock 70 kDa protein 1 (HSPA1A), gene 3303; assay: LTEA_HepaRG_HSPA1A: Life Technologies and Expression Analysis (LTEA) Assay for Heat shock 70 kDa protein 1 (HSPA1A) using HepaRG (AID 2283502)
# Summary of the method: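 Differentiated human HepaRG cells in serum-free induction medium were exposed in duplicate for 48 h to eight concentrations (top 100 uM, half-log steps, 0.5% DMSO). HSPA1A mRNA was quantified by qRT-PCR, normalized to ACTB, GAPDH and POLR2A, and fitted bidirectionally against DMSO.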
# [2] = read-out: 3-Hydroxy-3-Methylglutaryl-CoA Synthase 2 (HMGCS2), HMGCS2 (gene 3158); assay: LTEA_HepaRG_HMGCS2: Life Technologies and Expression Analysis (LTEA) Assay for 3-Hydroxy-3-Methylglutaryl-CoA Synthase 2 (HMGCS2) using HepaRG (AID 2283504)
# Summary of the method: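 Readout is HMGCS2 transcript by qRT-PCR, housekeeping-normalised (ACTB/GAPDH/POLR2A) and fitted bidirectionally against 0.5% DMSO. Differentiated HepaRG cells received chemicals 48 h, duplicate wells, eight half-log concentrations topping at 100 uM.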
# [3] = read-out: HGF (gene 3082); assay: LTEA_HepaRG_HGF: Life Technologies and Expression Analysis (LTEA) Assay for Hepatocyte Growth Facto (HGF) using HepaRG (AID 2283505)
# Summary of the method: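 HGF transcript was quantified by TaqMan qRT-PCR against three housekeeping genes after 48 h treatment of HepaRG cells. Exposure ran in duplicate over eight half-log steps topping at 100 uM in 0.5% DMSO vehicle.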
# [4] = read-out: Insulin Like Growth Factor 1 (IGF1), IGF1 (gene 3479); assay: LTEA_HepaRG_IGF1: Life Technologies and Expression Analysis (LTEA) Assay for Insulin Like Growth Factor 1 (IGF1) using HepaRG (AID 2283506)
# Summary of the method: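 Differentiated human HepaRG cells were dosed for 48 h in serum-free induction medium with 0.5% DMSO, eight half-log concentrations up to 100 uM, in duplicate. IGF1 mRNA was quantified by qRT-PCR normalized to ACTB, GAPDH, POLR2A; bidirectional fitting versus DMSO.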
# [5] = read-out: Intercellular Adhesion Molecule 1 (ICAM1), ICAM1 (gene 3383); assay: LTEA_HepaRG_ICAM1: Life Technologies and Expression Analysis (LTEA) Assay for Intercellular Adhesion Molecule 1 (ICAM1) using HepaRG (AID 2283507)
# Summary of the method: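 ICAM1 transcript levels measured by qRT-PCR, normalized to three housekeeping genes (ACTB, GAPDH, POLR2A), after 48 h chemical exposure of HepaRG cells. Duplicate eight-point half-log series from 100 uM in 0.5% DMSO; gain or loss fitted against vehicle.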
# [6] = read-out: Insulin-like growth factor-binding protein 1 (IGFBP1), IGFBP1 (gene 3484); assay: LTEA_HepaRG_IGFBP1: Life Technologies and Expression Analysis (LTEA) Assay for Insulin-like growth factor-binding protein 1 (IGFBP1) using HepaRG (AID 2283508)
# Summary of the method: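 Read-out is qRT-PCR transcript level normalized to three housekeeping genes, fitted in both directions against 0.5% DMSO. Differentiated HepaRG cells received eight half-log concentrations (top 100 uM) in duplicate for 48 h in serum-free induction medium.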
# [7] = read-out: Interleukin 6 (IL6), IL6 (gene 3569); assay: LTEA_HepaRG_IL6: Life Technologies and Expression Analysis (LTEA) Assay for Interleukin 6 (IL6) using HepaRG (AID 2283509)
# Summary of the method: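 HepaRG, ~100,000 cells/well, 48 h pre-culture; serum-free induction medium; cmpd 8-pt half-log from 100 uM, 0.5% DMSO, duplicate, 48 h. Lysis in RLT, TaqMan qRT-PCR; gain or loss vs DMSO.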
# [8] = read-out: Interleukin 6 Receptor (IL6R), IL6R (gene 3570); assay: LTEA_HepaRG_IL6R: Life Technologies and Expression Analysis (LTEA) Assay for Interleukin 6 Receptor (IL6R) using HepaRG (AID 2283510)
# Summary of the method: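 Differentiated human HepaRG cells, plated 48 h then switched to serum-free induction medium, were dosed in duplicate for 48 h at eight half-log concentrations up to 100 uM in 0.5% DMSO. IL6R mRNA quantified by qRT-PCR, normalized to ACTB/GAPDH/POLR2A; bidirectional fit versus DMSO.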
# [9] = read-out: Keratin 19 (KRT19), KRT19 (gene 3880); assay: LTEA_HepaRG_KRT19: Life Technologies and Expression Analysis (LTEA) Assay for Keratin 19 (KRT19) using HepaRG (AID 2283512)
# Summary of the method: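 KRT19 transcript measured by TaqMan qRT-PCR, referenced to three housekeeping genes, after HepaRG cells received test chemicals for 48 h. Eight half-log concentrations, top 100 uM, 0.5% DMSO vehicle; increases and decreases both fitted.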
# [10] = read-out: JUN Transcription Factor, JUN (gene 3725); assay: LTEA_HepaRG_JUN: Life Technologies and Expression Analysis (LTEA) Assay for JUN Transcription Factor using HepaRG (AID 2283513)
# Summary of the method: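 Differentiated HepaRG cells were exposed to chemicals for 48 h in serum-free induction medium, 8 concentrations from 100 uM in half-log steps, 0.5% DMSO vehicle, in duplicate. JUN mRNA was quantified by TaqMan qRT-PCR, normalized to ACTB, GAPDH, POLR2A.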
# [11] = read-out: Lipase C (LIPC), LIPC (gene 3990); assay: LTEA_HepaRG_LIPC: Life Technologies and Expression Analysis (LTEA) Assay for Lipase C (LIPC) using HepaRG (AID 2283514)
# Summary of the method: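 Read-out is LIPC transcript level by TaqMan qRT-PCR, normalized to three housekeeping genes, after 48 h chemical treatment of human HepaRG liver cells. Curves span eight concentrations topping at 100 uM; activity in either direction scored relative to 0.5% DMSO.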
# [12] = read-out: matrix metalloproteinase-10 (MMP10), MMP10 (gene 4319); assay: LTEA_HepaRG_MMP10: Life Technologies and Expression Analysis (LTEA) Assay for matrix metalloproteinase-10 (MMP10) using HepaRG (AID 2283517)
# Summary of the method: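 Gain or loss of MMP10 mRNA is fitted relative to the 0.5% DMSO vehicle. The human hepatic line HepaRG receives a 48-hour serum-free exposure, in duplicate, with a maximum concentration of 100 uM.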
# [13] = read-out: MYC, MYC (gene 4609); assay: LTEA_HepaRG_MYC: Life Technologies and Expression Analysis (LTEA) Assay for MYC using HepaRG (AID 2283518)
# Summary of the method: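 MYC transcript changes, up or down relative to 0.5% DMSO, from TaqMan qRT-PCR normalized to three housekeeping genes. Human HepaRG cultures received chemicals for 48 h at eight half-log concentrations up to 100 uM, in duplicate.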
# [14] = read-out: matrix metalloproteinase-3 (MMP3), MMP3 (gene 4314); assay: LTEA_HepaRG_MMP3: Life Technologies and Expression Analysis (LTEA) Assay for matrix metalloproteinase-3 (MMP3) using HepaRG (AID 2283519)
# Summary of the method: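 HepaRG, human; 48 h dosing, 8 conc. (max 100 uM, half-log), duplicate, 0.5% DMSO. Readout: MMP3 transcript by Fluidigm TaqMan qRT-PCR, ACTB/GAPDH/POLR2A-normalised. Gain or loss fitted vs DMSO.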
# [15] = read-out: Paternally Expressed 10 (PEG10), PEG10 (gene 23089); assay: LTEA_HepaRG_PEG10: Life Technologies and Expression Analysis (LTEA) Assay for Paternally Expressed 10 (PEG10) using HepaRG (AID 2283520)
# Summary of the method: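 Differentiated HepaRG cells, plated 48 h then switched to serum-free induction medium, were exposed in duplicate for 48 h to eight half-log concentrations topping at 100 uM in 0.5% DMSO. PEG10 mRNA was quantified by TaqMan qRT-PCR, normalised to ACTB, GAPDH and POLR2A.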
# [16] = read-out: Nuclear factor NF-kappa-B p105 subunit (Homo sapiens) (UniProt P19838); assay: LTEA_HepaRG_NFKB1: Life Technologies and Expression Analysis (LTEA) Assay for Nuclear Factor Kappa B Subunit 1 (NFKB1) using HepaRG (AID 2283521)
# Summary of the method: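 Differentiated human HepaRG cells in serum-free induction medium with 0.5% DMSO were exposed for 48 h to eight half-log concentrations, top 100 uM, in duplicate. NFKB1 mRNA measured by Fluidigm TaqMan qRT-PCR, normalised to ACTB, GAPDH and POLR2A; bidirectional fit versus DMSO.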
# [17] = read-out: MicroRNA 122 (MIR122), gene 406906; assay: LTEA_HepaRG_MIR122: Life Technologies and Expression Analysis (LTEA) Assay for MicroRNA 122 (MIR122) using HepaRG (AID 2283516); also: the transcript read is the microRNA miR-122
# Summary of the method: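 Differentiated human HepaRG cells were exposed 48 h in serum-free induction medium to eight half-log concentrations (top 100 uM, 0.5% DMSO). Transcript level was measured by TaqMan qRT-PCR, normalized to ACTB, GAPDH and POLR2A, and fitted bidirectionally versus DMSO.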
# [18] = read-out: Potassium channel subfamily K member 1 (KCNK1), KCNK1 (gene 3775); assay: LTEA_HepaRG_KCNK1: Life Technologies and Expression Analysis (LTEA) Assay for Potassium channel subfamily K member 1 (KCNK1) using HepaRG (AID 2283511)
# Summary of the method: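 Gain or loss of KCNK1 mRNA is the read-out, quantified by qRT-PCR against three housekeeping genes after 48 h chemical treatment of human HepaRG liver cells. Concentrations ran from 100 uM downward in half-log steps, vehicle 0.5% DMSO.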
# [19] = read-out: Lipoprotein lipase (LPL), LPL (gene 4023); assay: LTEA_HepaRG_LPL: Life Technologies and Expression Analysis (LTEA) Assay for Lipoprotein lipase (LPL) using HepaRG (AID 2283515)
# Summary of the method: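 Read-out is LPL transcript level by qRT-PCR, normalized to three housekeeping genes and fitted bidirectionally against the DMSO control. Human HepaRG cells received chemicals for 48 h at up to 100 uM.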
# Nuclear factor NF-kappa-B p105 subunit (Homo sapiens), sequence (P19838 whole entry, looked up): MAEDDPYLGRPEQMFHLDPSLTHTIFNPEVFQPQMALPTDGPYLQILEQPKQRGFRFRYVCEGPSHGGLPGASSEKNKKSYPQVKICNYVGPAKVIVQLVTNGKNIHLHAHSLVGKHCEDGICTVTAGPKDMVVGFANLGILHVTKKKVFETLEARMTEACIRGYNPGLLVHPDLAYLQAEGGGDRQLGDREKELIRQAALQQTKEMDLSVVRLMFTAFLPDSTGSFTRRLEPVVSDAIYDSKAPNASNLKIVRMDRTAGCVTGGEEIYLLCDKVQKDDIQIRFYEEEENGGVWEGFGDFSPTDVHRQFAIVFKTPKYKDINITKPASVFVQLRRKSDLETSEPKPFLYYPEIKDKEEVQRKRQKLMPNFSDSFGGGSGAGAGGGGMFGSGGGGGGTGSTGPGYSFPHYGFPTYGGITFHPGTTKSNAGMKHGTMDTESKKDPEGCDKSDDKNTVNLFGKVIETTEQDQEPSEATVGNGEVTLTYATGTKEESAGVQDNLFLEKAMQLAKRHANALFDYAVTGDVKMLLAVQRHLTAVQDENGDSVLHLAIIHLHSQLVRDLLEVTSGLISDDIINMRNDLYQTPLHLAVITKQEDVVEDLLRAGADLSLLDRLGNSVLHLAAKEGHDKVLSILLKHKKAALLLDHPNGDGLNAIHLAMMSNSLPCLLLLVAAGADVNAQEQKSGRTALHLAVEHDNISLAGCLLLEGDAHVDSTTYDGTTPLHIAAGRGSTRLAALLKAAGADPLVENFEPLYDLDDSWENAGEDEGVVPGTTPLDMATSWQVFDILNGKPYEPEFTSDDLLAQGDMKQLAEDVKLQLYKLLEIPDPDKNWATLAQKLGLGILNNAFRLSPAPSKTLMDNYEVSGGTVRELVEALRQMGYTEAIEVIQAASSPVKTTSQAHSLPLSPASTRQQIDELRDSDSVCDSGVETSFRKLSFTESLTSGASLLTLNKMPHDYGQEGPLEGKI
structure (smiles),measurement,setting,value
Cc1ccc(N=C=O)cc1N=C=O,AC50,[1],30.4 µM (active)
same,AC50,[2],68.7 µM (active)
same,outcome,[3],inactive
same,outcome,[4],inactive
same,AC50,[5],24 µM (active)
same,AC50,[6],29.4 µM (active)
same,AC50,[7],73.5 µM (active)
same,outcome,[8],inactive
same,AC50,[9],23.9 µM (active)
same,outcome,[10],inactive
same,AC50,[11],50 µM (active)
same,AC50,[12],27 µM (active)
same,AC50,[13],19.3 µM (active)
same,outcome,[14],inactive
same,AC50,[15],12.4 µM (active)
same,outcome,[16],inactive
CC(C)COC(=O)c1ccccc1C(=O)OCC(C)C,outcome,[1],inactive
same,outcome,[2],inactive
same,outcome,[3],inactive
same,outcome,[4],inactive
same,outcome,[5],inactive
same,outcome,[6],inactive
same,outcome,[7],inactive
same,outcome,[8],inactive
same,outcome,[9],inactive
same,outcome,[10],inactive
same,outcome,[11],inactive
same,outcome,[17],inactive
same,outcome,[12],inactive
same,outcome,[13],inactive
same,outcome,[14],inactive
same,outcome,[15],inactive
Nc1cc(Cl)cc(C(=O)O)c1Cl,outcome,[1],inactive
same,outcome,[2],inactive
same,outcome,[3],inactive
same,outcome,[4],inactive
same,outcome,[5],inactive
same,outcome,[6],inactive
same,outcome,[7],inactive
same,outcome,[18],inactive
same,outcome,[9],inactive
same,outcome,[10],inactive
same,outcome,[11],inactive
same,outcome,[17],inactive
same,outcome,[12],inactive
same,outcome,[13],inactive
same,outcome,[14],inactive
same,outcome,[15],inactive
Nc1ccc(N=Nc2ccccc2)cc1,AC50,[1],34 µM (active)
same,AC50,[2],24.6 µM (active)
same,outcome,[3],inactive
same,AC50,[4],12.8 µM (active)
same,AC50,[5],30.9 µM (active)
same,outcome,[6],inactive
same,outcome,[7],inactive
same,AC50,[8],13 µM (active)
same,AC50,[9],50 µM (active)
same,outcome,[10],inactive
same,AC50,[11],12.8 µM (active)
same,outcome,[12],inactive
same,outcome,[13],inactive
same,outcome,[14],inactive
same,AC50,[15],18.4 µM (active)
Cc1ccc(N)cc1,outcome,[1],inactive
same,outcome,[2],inactive
same,outcome,[3],inactive
same,outcome,[4],inactive
same,outcome,[5],inactive
same,outcome,[6],inactive
same,outcome,[7],inactive
same,outcome,[8],inactive
same,outcome,[9],inactive
same,outcome,[10],inactive
same,outcome,[11],inactive
same,outcome,[19],inactive
same,outcome,[17],inactive
same,outcome,[12],inactive
same,outcome,[13],inactive
same,outcome,[14],inactive
same,outcome,[15],inactive
same,outcome,[16],inactive
ClC1=C(Cl)[C@]2(Cl)[C@H]3[C@H]([C@@H]4C=C[C@H]3C4)[C@@]1(Cl)C2(Cl)Cl,outcome,[1],inactive
same,outcome,[2],inactive
same,outcome,[3],inactive
same,outcome,[4],inactive
same,outcome,[5],inactive
same,outcome,[6],inactive
same,outcome,[8],inactive
same,outcome,[9],inactive
same,outcome,[10],inactive
same,outcome,[11],inactive
same,outcome,[12],inactive
same,AC50,[13],50 µM (active)
same,outcome,[14],inactive
same,outcome,[15],inactive
